SMILES strings stand for the structures. Inconclusive results are not listed. Unmarked numbers belong to inactive results. The source made the active and inactive calls. The call rests on the fitted dose curve; in most records, active means well fitted cell-killing curve with a large enough effect; inconclusive means small, poorly fitted or top-dose-only effect; inactive means flat fitted curve, though single readings scatter.
Potency means the concentration at half of the fitted maximal effect.

The nature of the assay: qHTS of pediatric cancer cell lines to identify multiple opportunities for drug repurposing: Confirmatory screen for A673 cells (AID 1347110).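 Further: cells exposed to compound for 48 h before the viability read; nearly all actives have a fitted effect of over 65% in size.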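 On activity change, negative = cytotoxicity: plate controls were DMSO neutral control for no effect and bortezomib positive control for full effect.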 As to conditions: A673 Ewing sarcoma cell viability; series mostly up to 45.9 µM; activity change, negative = cytotoxicity: at the top concentration. The text has this:
Drug repurposing or repositioning has been offered as a strategy for drug development in oncology programs. This approach has special potential for childhood cancers and other rare or orphan diseases, where the expected return on new drug development has been a disincentive to pharmaceuticals.
In this project we exploit the poly-pharmacology of drugs to discover new indications via phenotypic screening of a panel of 19 well-characterized cell lines derived from solid tumors seen in children and adolescents. The goal is to identify approved drugs with previously unrecognized anticancer properties that has the potential to reveal new mechanisms and biological processes involved in carcinogenesis or drug resistance. We employed a titration-based paradigm (quantitative high-throughput screening or qHTS), where all compounds were tested at multiple concentrations for their effect on cell viability. Concentration-response curves (CRCs) were derived directly from the primary screen, and both potency and efficacy values were used to identify compounds with robust bioactivity profiles. We screened the NIH Chemical Genomics Center (NCGC) Pharmaceutical Collection (NPC) and Mechanism Interrogation Plate (MIPE) small molecule collections of approved and investigational compounds against these cell lines; and measured metabolically active cells after 48 hours of compound treatment as a proxy for cell viability.
Assay Submitter: Nathalia J. Martinez, National Center for Advancing Translational Sciences, National Institutes of Health, Rockville, MD, USA; email: natalia.martinez@nih.gov.
[1] Shen, M et al. Quantitative high-throughput phenotypic screening of pediatric cancer cell lines identifies multiple opportunities for drug repurposing. Oncotarget 2017 Dec 19;9(4):4758-4772. PMID 29435139.
The cells were obtained from University of North Carolina (UNC), Pediatric Preclinical Testing Program (PPT), and Coriell Institute (CI).
qHTS cell viability assay:
Cells were assayed in growth media at a density of 500-1,000 cells/well. Five microliters of cells were dispensed into 1,536-well, white, solid-bottom, TC-treated plates (Greiner Bio One) using a multidrop dispenser and incubated at 37 degrees C, 5% CO2, under a humidified atmosphere for 5 hours. Twenty-three nanoliters of compounds and controls (neutral control DMSO or positive control bortezomib at final concentration of 2.3 uM) were subsequently transferred by Kalypsys pintool. For primary screens, the MIPE collection was tested at 11-point dilutions (final concentrations range from 0.78 nM to 46 µM) and the NPC collection at 8-point dilutions (final concentrations range from 0.59 nM to 46 µM). Compounds tested in follow-up screens were assayed at 11-point dilutions. Cells were incubated for 48 hours, followed by addition of 3 uL of CellTiter-Glo (Promega). After a 15min incubation at room temperature, samples were analyzed for luminescence intensity using a ViewLux High-throughput CCD imager equipped with clear filters.
Background: Quantitative high-throughput screening tests each substance at several concentrations.
For the compound `CCc1ccc(C2CCNCC2)cc1`, the “activity change, negative = cytotoxicity” value is -1.64%.

As for `COc1ccc2c(C(=O)c3ccc(Cl)cc3)c(C)n(CC(=O)O)c2c1`, the Potency is 7370 nM (active).

Consider `C[C@@H]1O[C@@H](O[C@@H]2C=C3CC[C@@H]4[C@H](CC[C@]5(C)[C@@H](c6ccc(=O)oc6)CC[C@]45O)[C@@]3(C)CC2)[C@H](O)[C@H](O)[C@H]1O`, for which the Potency was 58.5 nM (active).

`CCCCCCCCC(=O)NCc1ccc(O)c(OC)c1`: the “activity change, negative = cytotoxicity” value is -21.2%.

Take `O=C(O)Cc1ccccc1`: the “activity change, negative = cytotoxicity” value was 5.78%.

As for `CCCCCCCCCCCC[N+](C)(C)CCOc1ccccc1`, the Potency is 8270 nM (active).

On to `COC(=O)C1=CCCN(C)C1`, for which the “activity change, negative = cytotoxicity” value was 14.8%.

For `Cc1ccc([N+](=O)[O-])[c]2c1[O][Hg]2`, the Potency is 737 nM (active).

In the case of `CC[n+]1c(-c2ccccc2)c2cc(N)ccc2c2ccc(N)cc21`, the Potency was 3290 nM (active).

For `COc1ccc(C(=O)N2CCCC2=O)cc1`, the “activity change, negative = cytotoxicity” value is 8.09%.

For the compound `C[C@@H]1C[C@@H]([C@H](O)CC2CC(=O)NC(=O)C2)C(=O)[C@@H](C)C1`, the Potency is 1650 nM (active).

Consider `CN1[C@@H]2CC[C@H]1CC(OC(=O)c1cc(Cl)cc(Cl)c1)C2` (stereo partly drawn), for which the “activity change, negative = cytotoxicity” value is -15.1%.

Consider `CN(C)C(=S)SSC(=S)N(C)C`, for which the Potency was 329 nM (active).
